Laboratory results as given in ChEMBL document CHEMBL3988442, “University of Dundee, Small-Polar-MMV Screening Library” (2021).

Legend:
[1] = biological target: T1, Aspartate--tRNA(Asp/Asn) ligase (Mycobacterium tuberculosis (strain ATCC 25618 / H37Rv)) (UniProt P9WFW3); assay: Assay for Asp RNA synthetase-1 from Mycobacterium tuberculosis; assay type: functional; set-up: scale not given: direction of the effect not stated beside the values; details: 30 µM; also: in the data most compounds retested in dose-response had high values
T1 sequence (whole entry): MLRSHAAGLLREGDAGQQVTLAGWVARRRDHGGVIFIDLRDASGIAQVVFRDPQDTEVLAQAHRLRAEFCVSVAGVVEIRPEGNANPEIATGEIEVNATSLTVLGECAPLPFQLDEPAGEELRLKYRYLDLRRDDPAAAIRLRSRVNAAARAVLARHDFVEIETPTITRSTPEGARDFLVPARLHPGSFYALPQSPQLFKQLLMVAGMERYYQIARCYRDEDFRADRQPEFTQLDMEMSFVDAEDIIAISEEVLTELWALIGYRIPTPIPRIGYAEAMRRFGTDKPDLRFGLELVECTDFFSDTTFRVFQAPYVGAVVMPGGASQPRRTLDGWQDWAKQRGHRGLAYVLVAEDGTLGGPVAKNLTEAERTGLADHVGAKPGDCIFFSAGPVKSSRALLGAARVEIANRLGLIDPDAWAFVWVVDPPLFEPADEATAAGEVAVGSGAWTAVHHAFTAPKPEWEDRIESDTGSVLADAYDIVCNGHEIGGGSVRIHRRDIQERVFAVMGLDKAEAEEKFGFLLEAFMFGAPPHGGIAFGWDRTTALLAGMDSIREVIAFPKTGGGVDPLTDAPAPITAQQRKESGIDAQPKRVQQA

[2] = biological target: Shiga toxin 2 (Escherichia coli O157:H7) (UniProt P09385+P09386); assay: E. coli 0.157:H7 Shiga Toxin SOP - stx2 screening assay; assay type: functional; set-up: scale not given: direction of the effect not stated beside the values; details: 30 µM

Structure (SMILES)	Percent Effect [1] [%]	Percent Effect [2] [%]
Cc1cccc(CS(=O)(=O)NCC(O)Cc2ccccc2)c1 (configuration not stated)	-8.39	0.958
CCc1c(C(=O)NCC2CCS(=O)(=O)C2)cnn1-c1ccc(C)cc1 (configuration not stated)	-1.8	-0.796
CC(=O)N(Cc1ncc(C)o1)C1CCN(CCCc2cnn(C)c2)C1 (configuration not stated)	6.13	-33.8
Cn1cnc2c1CCN(Cc1nc(COc3ccc(F)cc3)no1)C2	2.19	19
O=C(Nc1cccnc1)N1CCC(n2ccc(C(F)(F)F)n2)CC1	-4.08	-16.7
COc1cc(S(=O)(=O)N2CCc3ccc(F)cc32)cc(C(=O)O)c1OC	1.4	2.68
O=C(N[C@@H]1CN(Cc2ccccc2)C[C@@H]2CCCO[C@@H]21)C1CC1	1.66	-19.6
Cc1cc(-c2nnn(CCNS(C)(=O)=O)n2)ccc1F	-2.07	-10.6
CSCc1cccc(S(=O)(=O)N2CCC(C)CC2)c1	-1.92	4.74
c1cnc(NCc2ncn3c2CN(Cc2cccnc2)CCC3)nc1	-2.66	-5.14
Cc1ccc(CNC(=O)Nc2nnc(C)s2)cn1	4.24	-6.66
CC(=O)N1CCCC1c1cccc(Cc2ccc(F)cc2)n1 (configuration not stated)	-5.96	5.81
COc1ccc(CCN2CCc3c(nc(C4CC4)n3C)C2)cc1	4.19	-51.7
Cc1cccc(-c2nc(CN3CCc4cnc(C)nc4C3)no2)c1	4.76	6.99
Cc1noc(C(C)N2CCN(CC(=O)N3CCOCC3)CC2)n1 (configuration not stated)	-8.27	-0.00886
CCCNC(=O)Cn1cc(-c2ccccc2)cn1	-2.52	-0.0685
CCC1(CC)Cc2ccccc2-c2nc(CN(C)C)nc(O)c21	8.36	-1.34
CCCC(=O)N1CCC(O)(Cn2c(CC)nc3ccccc3c2=O)CC1	0.164	0.775
O=C(N1CCOCC1)[C@@]12CCO[C@@H]1CCN(CC1CCCCC1)C2	-2.47	-36.5
Cc1cc(CN(C)C(=O)c2ccc(Cl)c(S(C)(=O)=O)c2)no1	-2.25	-3.87
CCc1nnc2n1CCN(CC(=O)Nc1cc(C(C)(C)C)nn1C)C2	0.589	28.9
O=C(NCC1CCOC1)c1csc(-c2ccco2)n1 (configuration not stated)	2.85	-11.7
C=Cc1ccc(C(=O)N2CCCC(Nc3ccc(OC)cc3)C2)cc1 (configuration not stated)	1.04	-6.01

Structure (SMILES)	Percent Effect [1] [%]	Percent Effect [2] [%]
COc1ccc(CS(=O)(=O)CC(=O)NCC2CC2)cc1F	3.98	-12.5
Cc1cc(C)n(CC(=O)N2CCC(c3nc(C)no3)CC2)n1	3.56	3.16
CC(C)CCN(C)C(=O)c1nc(S(C)(=O)=O)n2ccccc12	-3.39	26.2
CN(C)C(=O)CSc1nnc(CCNC(=O)OC(C)(C)C)o1	2.93	-59.4
Cn1ccc(CN2CCC(CO)CC2)cc1=O	-0.422	-5.61
CCN1CCN(S(=O)(=O)c2ncn(C)c2Cl)CC1	-2.51	-7.16
Cn1cc(-c2csc(N3CCN(C(=O)OC(C)(C)C)CC3)n2)cn1	0.501	-1.73
O=C(c1ccncc1)N1CCCC2(COCCN(c3ccccc3)C2)C1 (configuration not stated)	2.82	-1.46
COCCNS(=O)(=O)c1cccc2c1CN(C(=O)c1ccccc1)CC2	-2.79	-27.5
CC(=O)N1CCn2c(C(=O)N(C)C)cnc2C1	-2.78	-21.6
CN(Cc1ccco1)Cc1cncc2c1CCN(c1ncccn1)C2	0.874	-26.7
O=C(CSc1nncs1)N1CCN(Cc2ccc(Cl)s2)CC1	-5.38	-5.37
CCS(=O)(=O)N1CCOC2(CCCN(c3ccc(C)nn3)C2)C1 (configuration not stated)	3.41	-15.9
COc1cccc(CN2CCCC3(CCN(C(=O)c4ccco4)C3)C2)c1 (configuration not stated)	0.0455	-1.7
Cc1cc(C)n(Cc2ccc(C(=O)NCCN3CCOCC3)cc2)n1	-4.18	6.83
O=C(NCCN1CCCCCC1=O)c1n[nH]c(=O)c2ccccc12	-3.85	-6.19
O=C(c1ccoc1)N1CC[C@H]2OCC[C@@]2(COc2ncccc2F)C1	-0.296	3.1
CC(=O)N1CCNCC1c1cccc(C(=O)N(C)C)c1 (configuration not stated)	-4.15	8.72
CC(c1cccnc1)N(C)Cc1csc(-c2ccccn2)n1 (configuration not stated)	-4.49	-14.1
COCC(O)CN(C)C(=O)NC1CCN(Cc2ccccn2)CC1 (configuration not stated)	-3.52	-36.8
CCc1n[nH]c(C2CN(C(=O)c3cnns3)CCO2)n1 (configuration not stated)	-0.228	10.8
CN(C)C(=O)COC[C@]12COC[C@H]1CN(Cc1ccoc1)C2	-2.38	-7.04
Cc1nc(CCNC(=O)C2CC(=O)N(C(C)(C)C)C2)sc1C (configuration not stated)	1.05	-3.12
